# The list is not random: actives were taken first. Their share in the collection is about 0.97%.
# Six1-Eya2 inh = inhibitors of human Six1/Eya2 interaction; AID 651725; AlphaScreen GST-Six1/His-Eya2 binding, biochemical; active compounds read low; Q15475+O00167; activity change, % (concentration not given with the values); 360,000 tested, 0.56% active
# Target sequence (O00167 whole entry, looked up): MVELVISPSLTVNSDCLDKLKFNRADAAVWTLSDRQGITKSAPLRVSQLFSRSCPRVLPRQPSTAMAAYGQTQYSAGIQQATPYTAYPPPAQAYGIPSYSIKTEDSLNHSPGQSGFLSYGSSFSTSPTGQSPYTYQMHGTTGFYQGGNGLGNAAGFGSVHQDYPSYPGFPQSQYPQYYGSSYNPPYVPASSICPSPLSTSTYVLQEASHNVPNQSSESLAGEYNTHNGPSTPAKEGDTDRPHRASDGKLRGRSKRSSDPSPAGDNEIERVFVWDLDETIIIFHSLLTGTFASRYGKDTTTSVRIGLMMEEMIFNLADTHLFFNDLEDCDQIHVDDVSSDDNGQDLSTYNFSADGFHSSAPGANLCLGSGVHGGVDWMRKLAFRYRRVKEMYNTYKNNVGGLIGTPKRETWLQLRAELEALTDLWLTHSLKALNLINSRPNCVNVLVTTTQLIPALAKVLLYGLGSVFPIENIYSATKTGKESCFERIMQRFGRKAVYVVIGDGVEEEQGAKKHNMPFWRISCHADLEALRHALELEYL
# Target sequence (Q15475 whole entry, looked up): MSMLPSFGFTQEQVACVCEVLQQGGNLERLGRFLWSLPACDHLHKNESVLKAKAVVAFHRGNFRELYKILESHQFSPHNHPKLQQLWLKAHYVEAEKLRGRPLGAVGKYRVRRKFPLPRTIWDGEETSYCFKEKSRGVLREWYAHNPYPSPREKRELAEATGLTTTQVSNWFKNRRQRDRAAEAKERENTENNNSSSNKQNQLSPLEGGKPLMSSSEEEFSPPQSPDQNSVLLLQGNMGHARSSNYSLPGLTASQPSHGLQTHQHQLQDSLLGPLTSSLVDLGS
#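 AlphaScreen luminescence read after one hour at 37 °C in darkness. Pin-transferred compounds met GST-Six1 and His-Eya2 protein (5X stock 250 nM/500 nM) plus glutathione donor and Ni-chelate acceptor beads (5X, 50 ug/mL).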
# CtBP-E1A inh = CtBP/E1A binding inhibition. AlphaScreen GST-E1A/His-CtBP binding, 1536-well; active compounds read low. activity change, % (test concentration not listed). 340,000 tested, 0.49% active
#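 AlphaScreen with 125 nM GST-E1A and 125 nM His-CtBP (5X stocks) in Tris pH 8.0, 300 mM NaCl, BSA, Tween 20, TCEP. Compounds preincubated 2 h at 37 deg C, then glutathione donor/nickel acceptor beads added for 1 h at 37 deg C in dark.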
# CCT modulator = cytosolic chaperonin activity modulation; purified chaperonin ATPase assay, HTRF ADP detection, 30 min; activity change, % (test concentration not listed), hits read low; 360,000 tested, 0.3% active; AID 651819; in the data active = activity change below about -30%
#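 Nucleotide hydrolysis assay: TRiC at 20–40 nM final (set by batch activity) with 10 uM ATP, 30 min at 37 °C, in presence of 76 uM compound. Detection by competitive ADP HTRF, 30 min ambient.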
# PI4K2A inh = blocks human PI4K2A kinase activity; activity change, negative = inhibition, % at 76.9 µM; Q9BTU6; AID 1346378; 420,000 tested, 0.13% active; purified PI4K2A, ADP-Glo luminescence, 1 h; active compounds read low; in the data active = activity change below about -50%; inconclusive = mostly about -30% to -49%
#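 Compounds are screened against recombinant PI4K2A using PI as substrate and ATP, the latter dispensed at 300 microM. Reactions run one hour at ambient temperature before ADP-Glo detection; full inhibition defined by wells lacking enzyme.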
# Eya2 phos inh = blocks the phosphatase activity of human Eya2; O00167; recombinant Eya2, OMFP fluorescence dephosphorylation (OMFP is methylfluorescein phosphate); Potency, µM (top dose mostly 76.9 µM), hits mostly inhibitors; 330,000 tested, 0.006% active; active = well fitted inhibition curve with a large enough effect; inconclusive = small, poorly fitted or top-dose-only effect, or effect the other way
#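 Eya2 (0.2 uM) preincubated 10 min at ambient with compound, then OMFP substrate added at 50 uM; 10 min reaction in 50 mM HEPES pH 7.5, 50 mM NaCl, 5 uM MgCl2, 0.05% BSA, 1 mM DTT. Fluorescence read at Ex 485/Em 525 nm.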
# Numbers stand for hits; 0 = inactive; ? = inconclusive; - = no result given; [ ] = another dose, or the depositor's remark. Rule as the data show it, unless noted: active = activity change below about -65%; inconclusive = mostly about -30% to -63%; inactive = weaker than that.
SMILES,Six1-Eya2 inh,CtBP-E1A inh,CCT modulator,PI4K2A inh,Eya2 phos inh
Cc1cc(=O)oc2c3c(cc(OCC(=O)N4CCC[C@H]4C(=O)O)c12)OC(C)(C)CC3,-71,?,0,0,0
COc1cc(/C=N/NC(=O)c2ccccc2)ccc1O,0,0,0,0,0
CCCCc1cc(=O)oc2c3c(cc(OCC(=O)N4CCC[C@H]4C(=O)O)c12)OC(C)(C)CC3,0,0,0,0,0
CN(CC1CCOCC1)C(=O)CC1C(=O)NCCN1Cc1ccc(Cl)c(F)c1 (configuration not stated),0,0,-42,0,?
N#Cc1c(SCC(=O)Nc2nccs2)sc2c(O)cc(=O)[nH]c12,?,-70,0,0,0
CC(C)C(=O)NC(c1ccc(Cl)cc1Cl)c1ccc2cccnc2c1O (configuration not stated),0,-,0,0,0
c1ccc(-c2cn(C[C@H]3CC[C@H](Cn4cc(-c5ccccn5)nn4)O3)nn2)nc1,-91.7,-90.2,0,0,0
Cc1oc2ccc(O)c(CN3CCCC3)c2c1C(=O)Nc1cccc(Cl)c1C,-,-,-,0,-
CN(C)c1ccc(/C=N/N(CCO)C2=NS(=O)(=O)c3ccccc32)cc1,-67,-,0,0,0
COc1ccc(CNC(=O)CCS(=O)(=O)c2ccc3c(c2)CCN3C(C)=O)cc1,-92,0,0,0,0
COc1cc(SC)ccc1C(=O)Nc1nc2ccccc2[nH]1,0,0,0,-74,0
CC(Cl)C(=O)N1CCC(C(=O)NC2CCCc3ccccc32)CC1 (configuration not stated),-,-,-,0,-
O=S(=O)(Nc1cc(F)ccc1F)c1ccc2[nH]c3c(c2c1)CCCC3,-,-,-,0,-
CCn1ccnc1CNCc1cn(-c2cc(C)ccc2C)nc1-c1ccccc1,-82,-,0,0,0
COc1cc(CNc2ncnc3c2ncn3[C@H]2CN(Cc3ccccc3)C[C@@H](COC(C)=O)O2)cc(OC)c1OC,0,0,-38,0,-
COc1cc2c(cc1OC)C1O[C@](CCCCN3C(=O)c4ccccc4C3=O)(C2)Oc2cc(C)n(Cc3ccccc3)c(=O)c21,-,-,-,-,0[15.4 µM]
CCOc1ccc(CCNC(=O)Cn2nc(-c3ccc(C)cc3)ccc2=O)cc1OCC,-,-,-,0,-
O=C(CN1C(=O)/C(=C/c2ccco2)SC1=S)Nc1ccc(C(=O)O)c(O)c1,-65,-,0,0,0
Cc1csc(NC(=O)c2ccc(Cl)cc2[N+](=O)[O-])n1,0,0,0,0,0
CCN(CC)c1ccc2c(-c3ccc(S(=O)(=O)O)cc3S(=O)(=O)[O-])c3ccc(=[N+](CC)CC)cc-3oc2c1,-66.8,?,0,?,?
C[C@]12CCC(=O)C=C1[C@@H]1C[C@@H]1[C@H]1[C@@H]3[C@@H]4C[C@@H]4[C@@]4(CCC(=O)O4)[C@@]3(C)CC[C@@H]12,-,-,-,0,-
Nc1ccc(N)c(C(=O)O)c1,-81.7,?,0,-66.0,0
CCOc1ccc(CCNC(=O)Cn2ccc3cc(S(=O)(=O)N4CCCCC4)ccc32)cc1,-,-,-,0,-
COc1cccc(/C=N/NC(=O)c2ccc(-c3ccccc3)cc2)c1O,0,0,0,0,0
Cc1cccc(OCC(=O)Nc2c(C(=O)N3CCN(c4ccccc4)CC3)oc3ccccc23)c1,-,-,-,0,-
SMILES,Six1-Eya2 inh,CtBP-E1A inh,CCT modulator,PI4K2A inh,Eya2 phos inh
Oc1ccc(NC(=S)N=Nc2c(O)[nH]c3ccccc23)cc1,-71.4,-72.3,0,0,0
COc1cc(OC)c(OC)cc1/C=N/Nc1nc2ccccc2[nH]1,0,-,0,0,?
COc1ccc(C)cc1NC(=O)N1CCN(S(=O)(=O)c2ccc3c(ccn3C)c2)CC1,-,-,-,0,-
Clc1ccc2c(c1)Nc1ccccc1S2,-,-,-,0,-
O=C(CSc1nnc(CNC(=O)c2ccc(F)cc2)o1)Nc1nccs1,-88.0,-86.6,0,0,0
COc1ccc(C2=NN(C3=NN=C(N)Cc4ncnn43)C(O)(C(F)(F)F)C2)cc1 (configuration not stated),-67.8,-86.2,0,0,0
Nc1c(C(=O)O)ccc2c1C(=O)c1ccccc1C2=O,0,?,0,0,0
Nc1ccc(C(=O)O)c(O)c1,0,0,0,0,0
O=C(CN1CC(=O)Oc2ccccc21)OCC(=O)c1cccc(Br)c1,-82,?,0,0,0
CCCCOc1ccc(C2=NC(c3ccncc3)=Nc3ccc(OCC)cc3N2)cc1,-,-,-,0,-
C(=C\c1ccccc1)/CSc1nnc(Cc2cccs2)n1-c1ccccc1,-,-,-,0,-
O=C(COc1ccccc1)Nc1nc(-c2ccncc2)cs1,0,0,0,0,0
Cc1nn(C)c(C)c1CN(Cc1nc(-c2ccc(F)cc2F)oc1C)C1CC1,0,0,0,0,0
Cc1cc2ccccc2n1CCNC(=O)COc1ccccc1,0,0,-32,0,0
O=C(O)c1ccc2c(c1)[C@@H]1C=CC[C@@H]1[C@H](c1ccccn1)N2,-77.2,0,0,0,-
CC(=O)c1cccc(NC(=S)NC(=O)c2ccc(Br)cc2)c1,0,0,-40,0,0
CCc1cnc2c(c1SCC(=O)c1ccc(OC)cc1)c(=O)n(C)c(=O)n2C,-,-,-,0,-
Cc1oc2c(c1C(=O)O)C(=O)c1ccccc1C2=O,0,0,0,0,0
O=C(NCc1ccccc1F)c1cccs1,0,0,-37,0,0
COC(=O)c1sc(-c2cccs2)cc1NC(=O)/C=C/C(=O)O,0,0,-42,0,0
CC(=O)c1ccc(OCCCC(=O)NNC(=O)c2ccccn2)cc1,?,-70,0,0,0
CC1(C)O[C@@H]2C[C@H]3[C@@H]4CCC5=CC(=O)C=C[C@]5(C)[C@@H]4[C@@H](O)C[C@]3(C)[C@]2(C(=O)CO)O1,-,-,-,0,-
CCN(Cc1nc2ccccc2c(=O)[nH]1)Cc1nc2cc(OC)c(OC)cc2c(=O)[nH]1,0,0,0,0,0
Cc1nc(Cl)cc(N/N=C/c2ccc(O)cc2)n1,0,-,0,0,?
Cc1cccc(NC(=O)COC(=O)c2cccc3c2C(=O)c2ccccc2C3=O)c1C,-65.1,0,0,0,0
SMILES,Six1-Eya2 inh,CtBP-E1A inh,CCT modulator,PI4K2A inh,Eya2 phos inh
CCS(=O)(=O)N1CCN(c2ccccc2)CC1,0,0,-40,0,0
COc1ccc2nc(C)cc(Nc3ccc(Cl)c(Cl)c3)c2c1,-,-,-,0,-
CCN(CC)c1ccc(/C=N/Nc2nc3ccccc3[nH]2)c(O)c1,0,?,-31,0,0
CCOC(=O)C1CCCN(C(=O)c2ccccc2NC(=O)C2=C(C)OCCS2)C1 (configuration not stated),0,0,0,0,0
Cc1cnc(C)c(Nc2nc(C(N)c3ccccc3)cs2)n1 (configuration not stated),?,-66,0,0,-
Cc1ccc(-n2c(SCC(=O)Nc3ccc(S(=O)(=O)Nc4cc(C)nc(C)n4)cc3)nnc2-c2ccncc2)cc1,-,-,-,0,-
COC(=O)CSCc1nc2ccccc2[nH]c1=O,0,0,-33,0,0
Oc1ccc(/C=C/c2ccc3ccccc3n2)cc1,0,-,0,-74.8,0
CCC(Sc1nc2ccccc2c2nc(-c3ccccc3)nn12)C(=O)Nc1cccc(OC)c1 (configuration not stated),-,-,-,0,-
O=C(C1CCCN(Cc2ccc3c(c2)OCO3)C1)N1CCCC1 (configuration not stated),0,0,-34,0,0
